PubChem BioAssay (NCATS)
Where “and” joins values, the source holds several entries; their conditions need not be identical. Identical values can stand only once. Records with an inconclusive call do not appear. Entries that show only a call come without a potency. Calls of active or inactive are those of the source. Unless noted, calls come from the whole dose curve; as a rule, active = well fitted curve in the direction sought with a large enough effect; inconclusive = small, poorly fitted or top-dose-only effect, or another doubt; inactive = no such curve, though single readings can be large; an effect the other way counts as inactive or inconclusive.

Target: Cytochrome P450 2C9 (Homo sapiens) (UniProt P11712)
Sequence (P11712 whole entry, looked up): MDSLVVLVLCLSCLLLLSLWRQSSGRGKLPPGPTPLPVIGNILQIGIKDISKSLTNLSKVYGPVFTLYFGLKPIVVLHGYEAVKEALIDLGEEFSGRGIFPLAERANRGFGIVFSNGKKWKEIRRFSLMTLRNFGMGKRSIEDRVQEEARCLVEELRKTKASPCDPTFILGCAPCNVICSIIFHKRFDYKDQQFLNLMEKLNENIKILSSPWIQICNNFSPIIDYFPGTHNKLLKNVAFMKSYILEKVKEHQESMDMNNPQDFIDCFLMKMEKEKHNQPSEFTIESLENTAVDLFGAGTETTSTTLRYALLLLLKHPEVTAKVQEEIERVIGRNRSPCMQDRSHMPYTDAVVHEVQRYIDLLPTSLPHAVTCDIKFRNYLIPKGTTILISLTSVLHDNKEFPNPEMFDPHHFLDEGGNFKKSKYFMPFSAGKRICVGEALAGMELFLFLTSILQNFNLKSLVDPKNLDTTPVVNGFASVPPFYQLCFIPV
Test: Cytochrome P450 family 2 subfamily C member 9 (CYP2C9) small molecule antagonists: luciferase biochemical (cell-free) qHTS assay (AID 1645842; active = well fitted curve in the direction sought with a large enough effect in the repeat runs; an effect the other way counts as inactive or inconclusive; note: nearly all actives have a fitted effect of over 55% in size)
Settings: P450-Glo CYP2C9 enzyme assay, luciferin luminescence; series mostly up to 57.4 µM
Summary of the method: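 Luminescence, after 20 min with luciferin detection reagent, reflected CYP2C9 turnover during a 1 h NADPH-driven reaction at 37C. Enzyme-substrate mix contained 0.4% bovine serum albumin and was preincubated with compound 10 min at room temperature.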
Potency is the fitted concentration of half-maximal effect.

Q: For `C#C[C@]1(OC(C)=O)CC[C@H]2[C@@H]3CCC4=C/C(=N/O)CC[C@@H]4[C@H]3CC[C@@]21CC`, which Potency is on record?
A: 952 nM (active) and 7.76 µM (active)

Q: With `CCc1oc2ccccc2c1C(=O)c1cc(I)c(O)c(I)c1` as the compound, how does the Potency read?
A: 0.347 µM (active)

Q: With `Oc1c(Cl)cc(Cl)c(Cl)c1Cc1c(O)c(Cl)cc(Cl)c1Cl` as the compound, how does the Potency read?
A: 1.55 µM (active)

Q: For `COc1ccc(-c2cc(C(F)F)nn2-c2ccc(S(N)(=O)=O)cc2)cc1F`, which Potency is on record?
A: 6.17 µM (active)

Q: For `CCCCCN=C(N)N/N=C/c1c[nH]c2ccc(OC)cc12`, which Potency is on record?
A: inactive

Q: With `CCN(CC)CCOc1ccccc1C(=O)CCc1ccccc1` as the compound, how does the Potency read?
A: inactive

Q: With `CCO[C@@H]1O[C@H](C(COCc2ccccc2)OCc2ccccc2)[C@H](OCc2ccccc2)[C@H]1O` (some centres undefined) as the compound, how does the Potency read?
A: 3.09 µM (active)

Q: For `Nc1nc(Cl)nc2c1ncn2[C@@H]1O[C@H](CO)[C@@H](O)[C@@H]1F`, which Potency is on record?
A: inactive

Q: Which Potency does the source give for `O=C(CN1CCN(Cc2ccc3c(c2)OCO3)CC1)N1c2ccccc2Sc2ccccc21` here?
A: 7.76 µM (active)

Q: With `CN(C)CCOC(c1ccc(Cl)cc1)c1ccccn1` (centres undefined) as the compound, how does the Potency read?
A: inactive

Q: With `O=c1[nH]c(=O)n([C@H]2C[C@H](O)[C@@H](CO)O2)cc1F` as the compound, how does the Potency read?
A: inactive

Q: Which Potency does the source give for `C[C@H]1O[C@@H](O[C@H]2CC[C@@]3(C)[C@H](CC[C@@H]4[C@@H]3C[C@@H](O)[C@]3(C)[C@@H](C5=CC(=O)OC5)CC[C@]43O)C2)C[C@H](O)[C@@H]1O[C@H]1C[C@H](O)[C@H](O[C@H]2C[C@H](O)[C@H](O[C@@H]3O[C@H](CO)[C@@H](O)[C@H](O)[C@H]3O)[C@@H](C)O2)[C@@H](C)O1` here?
A: inactive

Q: Which Potency does the source give for `C#C[C@]1(O)CC[C@H]2[C@@H]3CCc4cc(OC)ccc4[C@H]3CC[C@@]21C` here?
A: 6.92 µM (active) and 4.25 µM (active)

Q: With `CCN(CC)CCNc1ccc(CO)c2sc3ccccc3c(=O)c12` as the compound, how does the Potency read?
A: inactive

Q: For `N/C(=N\N=C\c1ccc(Cl)cc1)N/N=C/c1ccc(Cl)cc1`, which Potency is on record?
A: 13.8 µM (active)

Q: Which Potency does the source give for `CC(C)=CCOc1ccc(/C=C/C(=O)c2ccc(OCC=C(C)C)cc2OCC(=O)O)cc1` here?
A: 15.5 µM (active)

System: not listed separately
Test: Primary qHTS for inhibitors of nuclear receptor binding SET domain protein 2 (NSD2) in an isogenic RCH-ACV NSD2 p.E1099K mutant (9B) (AID 1645876); note: nearly all actives have a fitted effect of over 70% in size
Settings: RCH-ACV (leukaemia line) NSD2 E1099K (9B) viability, CellTiter-Glo, 72 h; series mostly up to 44.9 µM

Q: Which Potency does the source give for `CCN(CC)CCOc1ccc2c(c1)C(=O)c1cc(OCCN(CC)CC)ccc1-2` here?
A: 9.44 µM (active)

Q: For `C[C@@]12C(=O)OC(=O)[C@]1(C)C1CCC2O1`, which Potency is on record?
A: 2.99 µM (active)

Q: Which Potency does the source give for `Oc1c(Cl)cc(Cl)c(Cl)c1Cc1c(O)c(Cl)cc(Cl)c1Cl` here?
A: 5.96 µM (active)

Q: With `CC(=O)Nc1ncc([N+](=O)[O-])s1` as the compound, how does the Potency read?
A: inactive

Q: With `CCCCCN=C(N)N/N=C/c1c[nH]c2ccc(OC)cc12` as the compound, how does the Potency read?
A: 7.5 µM (active)

Q: Which Potency does the source give for `O=C(O)CCC(=O)Nc1ccc(S(=O)(=O)Nc2nccs2)cc1` here?
A: inactive

Q: Which Potency does the source give for `O=C(NCCc1c[nH]c2ccccc12)c1cccnc1` here?
A: inactive

Q: Which Potency does the source give for `CCN(CC)CCOc1ccccc1C(=O)CCc1ccccc1` here?
A: inactive

Q: Which Potency does the source give for `CCO[C@@H]1O[C@H](C(COCc2ccccc2)OCc2ccccc2)[C@H](OCc2ccccc2)[C@H]1O` (some centres undefined) here?
A: 23.7 µM (active)

Q: For `C#C[C@]1(O)CC[C@H]2[C@@H]3[C@H](C)CC4=C(CCC(=O)C4)[C@H]3CC[C@@]21C`, which Potency is on record?
A: 23.7 µM (active)

Q: For `Nc1nc(Cl)nc2c1ncn2[C@@H]1O[C@H](CO)[C@@H](O)[C@@H]1F`, which Potency is on record?
A: 10.6 nM (active) and 52.5 nM (active)

Q: With `CC(C)[C@@H]1CC[C@@H](C)CC1=O` as the compound, how does the Potency read?
A: inactive

Q: With `COc1ccc(C(=O)c2ccccc2O)c(O)c1` as the compound, how does the Potency read?
A: inactive

Q: With `CCCCN1C[C@H](O)[C@@H](O)[C@H](O)[C@H]1CO` as the compound, how does the Potency read?
A: inactive

Q: Which Potency does the source give for `CCOC(=O)C(C#N)=C(c1ccccc1)c1ccccc1` here?
A: inactive

Q: For `CCCCCCCCCCCCCC[N+](C)(C)Cc1ccccc1`, which Potency is on record?
A: 0.335 µM (active)

Q: For `O=C(CN1CCN(Cc2ccc3c(c2)OCO3)CC1)N1c2ccccc2Sc2ccccc21`, which Potency is on record?
A: inactive

Q: Which Potency does the source give for `CCCCCCCCNC(C)C(O)c1ccc(SC(C)C)cc1` (centres undefined) here?
A: 10.6 µM (active)

Q: Which Potency does the source give for `COc1ccc2c(c1)c1c3n2CCN(C)C3=NCC1` here?
A: inactive

Q: For `CC(CNC1CCCCC1)OC(=O)c1ccccc1` (centres undefined), which Potency is on record?
A: inactive

Q: With `O=c1[nH]c(=O)n([C@H]2C[C@H](O)[C@@H](CO)O2)cc1F` as the compound, how does the Potency read?
A: 13.3 nM (active) and 29.5 nM (active)

Q: Which Potency does the source give for `O=C(N/N=C/c1ccc([N+](=O)[O-])o1)c1ccc(O)cc1` here?
A: 5.96 µM (active)

Q: With `C[C@H]1O[C@@H](O[C@H]2CC[C@@]3(C)[C@H](CC[C@@H]4[C@@H]3C[C@@H](O)[C@]3(C)[C@@H](C5=CC(=O)OC5)CC[C@]43O)C2)C[C@H](O)[C@@H]1O[C@H]1C[C@H](O)[C@H](O[C@H]2C[C@H](O)[C@H](O[C@@H]3O[C@H](CO)[C@@H](O)[C@H](O)[C@H]3O)[C@@H](C)O2)[C@@H](C)O1` as the compound, how does the Potency read?
A: 0.0668 µM (active)

Q: With `C#C[C@]1(O)CC[C@H]2[C@@H]3CCc4cc(OC)ccc4[C@H]3CC[C@@]21C` as the compound, how does the Potency read?
A: inactive

Q: For `C/C=C/C=N/NC(=O)c1ccncc1`, which Potency is on record?
A: inactive

Q: With `CCN(CC)CCNc1ccc(CO)c2sc3ccccc3c(=O)c12` as the compound, how does the Potency read?
A: 2.66 µM (active)

Q: For `COc1ccccc1N1CCN(CCCCNC(=O)c2ccc(-c3ccc(C(C)=O)cc3)cc2)CC1`, which Potency is on record?
A: inactive

Q: For `N/C(=N\N=C\c1ccc(Cl)cc1)N/N=C/c1ccc(Cl)cc1`, which Potency is on record?
A: inactive
